Laboratory results as given in PubChem BioAssay AID485272 (The Scripps Research Institute Molecular Screening Center, 2010).
Among all 330,000 compounds or so, about 1,300 (0.39%) were called active. The list comes from a sample in which actives are over-represented; it also holds similar structures and randomly drawn compounds. Values without a mark were called inactive.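 How the source made its calls: active means percent inhibition above a cutoff equal to the mean of all tested compounds plus 3 SD (cut at about 15% in these data); inactive means the rest.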

The compounds below were run against Protein-arginine deiminase type-4 (Homo sapiens) (UniProt Q9UM07) (assay: human PAD4 inhibitors, primary screen, biochemical, fluorescence polarization, 1536-well format (AID 485272;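 further: 0% = PAD4 with RCA probe and DMSO and 100% = probe without PAD4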)). Details: recombinant PAD4, RCA probe fluorescence polarization; at 6.36 µM; stronger effect = higher value.
Protein-arginine deiminase type-4 (Homo sapiens), sequence (Q9UM07 whole entry, looked up): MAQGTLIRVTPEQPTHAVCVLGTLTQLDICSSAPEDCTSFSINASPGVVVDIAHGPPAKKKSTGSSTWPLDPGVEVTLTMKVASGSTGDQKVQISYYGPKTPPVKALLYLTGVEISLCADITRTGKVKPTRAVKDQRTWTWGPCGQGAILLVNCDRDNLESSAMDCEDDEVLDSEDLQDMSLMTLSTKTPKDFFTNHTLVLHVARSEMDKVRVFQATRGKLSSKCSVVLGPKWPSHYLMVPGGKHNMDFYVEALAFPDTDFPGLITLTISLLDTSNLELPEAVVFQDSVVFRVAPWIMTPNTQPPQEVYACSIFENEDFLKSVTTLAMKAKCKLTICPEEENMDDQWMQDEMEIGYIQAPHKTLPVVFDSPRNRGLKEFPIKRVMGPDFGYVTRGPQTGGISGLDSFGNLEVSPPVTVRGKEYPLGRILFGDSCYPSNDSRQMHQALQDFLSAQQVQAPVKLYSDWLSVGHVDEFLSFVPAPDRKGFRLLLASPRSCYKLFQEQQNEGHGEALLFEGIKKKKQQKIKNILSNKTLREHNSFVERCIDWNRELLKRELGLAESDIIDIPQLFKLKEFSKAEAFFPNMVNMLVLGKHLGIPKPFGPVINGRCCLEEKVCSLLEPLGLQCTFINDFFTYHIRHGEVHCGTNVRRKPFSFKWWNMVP
`COC(=O)c1c(C)oc2ccc(N(C(=O)Oc3ccccc3)S(=O)(=O)c3ccccc3)cc12` gave an inhibition of -4.57%.
`CCCCN(C)CCNC(=O)CSCc1ccc(C)cc1` showed an inhibition of -2.21%.
`Cc1ccc2c(c1)-c1c(ssc1=S)C(C)(C)N2C(=O)CN1C(=O)c2ccccc2C1=O` showed an inhibition of 0.29%.
For `C=C1CCC(N(O)c2cc(C)on2)C(=C)CCC2C1CC2(C)C` (configuration not stated), the inhibition was -6.2%.
With `Cn1c(Nc2cccc(Cl)c2)nc2ccccc21` the inhibition was 22.6% (active).
With `Oc1ccc(N=Cc2c(O)ccc3ccccc23)cc1` the inhibition was 69.9% (active).
Work on `O=C(NCCSCc1ccccc1)c1ccc(Cl)c(S(=O)(=O)N2CCOCC2)c1` yielded an inhibition of 1.45%.
`Cc1[nH]n(-c2ccc([N+](=O)[O-])cc2)c(=O)c1C=NCCN1CCN(C(=O)c2ccccc2F)CC1` gave an inhibition of -1.51%.
In the case of `CNC(=S)NNC(=O)c1oc2nc(-c3ccccc3)cc(-c3ccco3)c2c1N`, the inhibition is reported as 19.9% (active).
`COc1cccc(NC(=O)C2C(c3ccccc3)C2(Cl)Cl)c1` (configuration not stated) showed an inhibition of -7.27%.
`c1ccc2c(c1)OCCOCCOCCO2` showed an inhibition of 0.83%.
For `Cc1cc(Nc2ccccc2)n(C(=O)c2ccc(N)cc2)n1`, the inhibition was -3.04%.
`Cc1ccc(NC(=O)C(C)c2cccc(C(=O)c3ccccc3)c2)cc1` (configuration not stated) was tested, and the inhibition was 1.32%.
With `COc1ncnc2c1N=C1CC(C)(C)CC(N)=C1S2` the inhibition was 16.7% (active).
In the case of `CCc1ccccc1NC(=S)Nc1cc(OC)c(NC(=O)C(C)C)cc1OC`, the inhibition is reported as 41.1% (active).
With `CCN(C(=O)CSc1nc(N)cc(=O)[nH]1)C1CCS(=O)(=O)C1` (configuration not stated) the inhibition was -0.69%.
With `COc1ccc(C(=O)Nc2ccc(C(=O)NCC3CCCO3)cc2)c(OC)c1OC` (configuration not stated) the inhibition was 2.07%.
With `CCOc1[nH]n(-c2ccc(Cl)cc2)c(=O)c1C=Nc1ccc(O)cc1` the inhibition was 26.1% (active).
For `Cc1c2cnn(CC(=O)NCc3ccccn3)c(=O)c2c(C)n1Cc1ccc(Cl)cc1`, the inhibition was 1.37%.
For `COc1ccc(-c2nc(CS(=O)CC(=O)NCc3ccccn3)c(C)o2)cc1` (configuration not stated), the inhibition was 30.3% (active).
Work on `CCOc1ccc(S(=O)(=O)N2CCCCC2)cc1NC(=O)CN1CCCC1c1cccs1` (configuration not stated) yielded an inhibition of -0.57%.
`C=CCN(C(=O)Nc1ccc2oc(C)nc2c1)c1ccccc1` was tested, and the inhibition was 39.8% (active).
Compound `O=C(NCCc1ccccc1Cl)C1CCC(=O)N(CCCc2ccccc2)C1` (configuration not stated) has an inhibition of 1.05%.
Work on `CCCc1cc(=O)[nH]c(SCC(=O)c2cc(C)n(CCC)c2C)n1` yielded an inhibition of 1.34%.
In the case of `COc1ccc(CCNS(=O)(=O)c2cc3c(cc2C)NC(=O)CO3)cc1OC`, the inhibition is reported as -1.01%.
`CCOC(=O)c1csc(NC(=O)c2ccc(S(=O)(=O)N3CCCC3)cc2)n1` was tested, and the inhibition was -3.23%.
In the case of `COc1ccc2cc(C(=O)NCC3CCCO3)[nH]c2c1` (configuration not stated), the inhibition is reported as -4.37%.
`Oc1ccc(/C=N/N(Cc2ccccc2)c2ccccc2)cc1` showed an inhibition of 2.9%.
`O=C(O)COCC(=O)NCc1csc2ccc(Cl)cc12` was tested, and the inhibition was -2.02%.
For `CCCCNC(=O)C1(c2ccc(OC)cc2)CCOCC1`, the inhibition was 26.1% (active).
Compound `CCOc1ccc(Br)cc1S(=O)(=O)Nc1ccc(C(=O)OC(C)C(=O)N(C)c2ccccc2)cc1` (configuration not stated) has an inhibition of 2.93%.
`Cc1cc(C)c2c(Cn3ccnc3)cc(=O)oc2c1` gave an inhibition of -4.75%.
Work on `COc1ccc(CNC(=O)COc2cccnc2[N+](=O)[O-])cc1` yielded an inhibition of 1.13%.
In the case of `CCC(CO)Oc1cc(NCc2ccccc2)c2ncn(C3CCCC3)c2c1` (configuration not stated), the inhibition is reported as -6.94%.
For `CN(C(=O)CN1C(=O)CCSc2ccc(S(=O)(=O)N3CCCC3)cc21)c1ccccc1`, the inhibition was -3.61%.
`COc1ccc(S(=O)(=O)N(CC(=O)NCc2ccco2)c2ccc(F)cc2)cc1` showed an inhibition of -1.25%.
`O=C(CCn1c(SCC(=O)c2ccccc2)nc2ccccc2c1=O)NCc1ccc(F)cc1` was tested, and the inhibition was 67.8% (active).
With `O=C(NC(=S)Nc1ccc(Cl)cc1Cl)C1CC1` the inhibition was 1.69%.
With `COc1ccc(CCNC(=S)NC(=O)/C=C/c2ccc(C)cc2)cc1OC` the inhibition was 0.57%.
`O=C(N1CCOCC1)N(Cc1ccccc1)c1ccccn1` showed an inhibition of -6.6%.
With `Cc1ccn2cc(-c3nonc3C)cc2c1` the inhibition was 15.3% (active).
`Cc1c(C(=O)Nc2cccc(Cl)c2)cn2c(nc3ccccc32)c1C#N` gave an inhibition of -8.49%.
In the case of `COc1cc(OC)cc(C(=O)Nc2ccc(-c3nc4ccccc4o3)c(O)c2)c1`, the inhibition is reported as -9.35%.
Compound `CCOC(=O)CSc1nncc2ccc(OC)c(OC)c12` has an inhibition of -1.97%.
With `Nc1scc[n+]1Cc1cccc2cccnc12` the inhibition was -3.55%.
In the case of `COc1cc(SC#N)ccc1N=Cc1c(C)[nH]n(-c2ccc(C)cc2)c1=O`, the inhibition is reported as 27.3% (active).
Compound `CCOc1ccc(NS(=O)(=O)c2ccc(Cl)c(C(=O)N(C)Cc3cccnc3)c2)cc1` has an inhibition of 6.71%.
In the case of `COc1ccc(S(=O)(=O)N2CCOCC2)cc1NC(=O)CSc1ncnc2ccccc12`, the inhibition is reported as 18.5% (active).
With `COc1ccc(-c2cc(C(=O)NCCCN3CCOCC3)no2)cc1` the inhibition was -1.77%.
`Cc1nc(N2CCCC2C(=O)O)c2oc3ccccc3c2n1` (configuration not stated) showed an inhibition of -1.75%.
In the case of `CC(=O)NS(=O)(=O)c1ccc(N/C(N)=N/c2nc(C)cc(C)n2)cc1`, the inhibition is reported as -0.78%.
`O=C(CN1C(=O)CCS(=O)(=O)c2ccccc21)NCc1ccc(F)cc1` was tested, and the inhibition was -1.88%.
For `CCn1c(SCC(=O)Nc2sc(C)c(C)c2C#N)nnc1C1CC1`, the inhibition was -2.74%.
`O=C(CNC1CCCCC1)NCC1(c2ccccc2)CCCC1` gave an inhibition of -2.33%.
`CCCC1=Nc2cc(C(=O)NCc3ccco3)ccc2Sc2ccccc21` was tested, and the inhibition was -2.78%.
`Cc1ccc(S(=O)(=O)NC(=O)COc2ccccc2C)cc1` showed an inhibition of -0.01%.
With `CN(C)c1ccc(N/C=C/C(=O)C(F)(F)F)cc1` the inhibition was 38.9% (active).
For `CCOc1ccc(N2CC(C(=O)NCCN3C(=O)S/C(=C\c4cccnc4)C3=O)CC2=O)cc1` (configuration not stated), the inhibition was -4.16%.
With `NNC(=O)c1oc2nc(-c3ccccc3)cc(-c3ccco3)c2c1N` the inhibition was -6.02%.
With `Cc1cc(C(=O)CSc2nc(N)cc(=O)[nH]2)c(C)n1CCc1ccc(Cl)cc1` the inhibition was 23.8% (active).
In the case of `O=C(NCC1CCCO1)c1cc2c([nH]c3ccccc32)c(-c2ccc(F)cc2)n1` (configuration not stated), the inhibition is reported as 66.5% (active).
In the case of `COc1cc(C(=O)NCc2cc3cc(Cl)ccc3n2C)cc(OC)c1OC`, the inhibition is reported as 0.12%.
`CCCc1c(C)nc2c(Br)cccc2c1Cl` gave an inhibition of 2.17%.
With `CC(C)(C)NC(=O)NC(=O)COC(=O)CCC1CCCCC1` the inhibition was 41.1% (active).
Work on `CCOc1ccc(C2NC(=S)NC3=C2CCc2ccccc23)cc1` (configuration not stated) yielded an inhibition of -0.5%.
`O=C(NCC1CCCO1)c1ccc2ccccc2n1` (configuration not stated) showed an inhibition of 0.05%.
In the case of `O=c1c(F)cn(C2CCCO2)c(=O)n1Cc1ccccc1Cl` (configuration not stated), the inhibition is reported as -4.61%.
In the case of `COc1ccc(C2NC(=S)NC3=C2CCc2ccccc23)cc1OC` (configuration not stated), the inhibition is reported as 19.6% (active).
In the case of `O=C(NCCCN1CCN(c2ccc(F)cc2)CC1)Nc1ccc([N+](=O)[O-])cc1`, the inhibition is reported as -8.31%.
In the case of `Cc1nn(-c2ccccc2)c2c1C(c1ccc(F)cc1)C(C#N)=C(N)O2` (configuration not stated), the inhibition is reported as -1.5%.
In the case of `COCC(C)n1c(C)cc(C(=O)CSc2cc(C)c3ccccc3n2)c1C` (configuration not stated), the inhibition is reported as -0.49%.
`COC(=O)c1ccc(NC(=O)CSc2nncn2-c2cccnc2)cc1` gave an inhibition of 6.18%.
`COC(=O)C1=C(C)NC(=S)NC1c1ccc(OCC(=O)N2CC(C)OC(C)C2)c(OC)c1` (configuration not stated) showed an inhibition of -1.31%.
In the case of `O=Cc1c(NCCc2cccc(F)c2)c2ccccc2[nH]c1=O`, the inhibition is reported as -4.74%.
With `Cc1[nH][nH]c(=O)c1C(c1ccc(-c2ccc(Cl)cc2)o1)c1c(C)[nH][nH]c1=O` the inhibition was 20.2% (active).
Compound `O=C1CN(C(=O)CN2C(=O)NC3(CCCCC3)C2=O)c2ccccc2N1` has an inhibition of 1.47%.
Compound `N#CCCN(C(=O)COC(=O)C1CCN(c2ccc(C(F)(F)F)cn2)CC1)c1ccc(F)cc1` has an inhibition of -2.71%.
Work on `CCOC(=O)N1CCC(NC(=O)CCc2ccccc2)CC1` yielded an inhibition of 1.67%.
`CC(=O)Nc1ccccc1Sc1ccc2c3c(cccc13)C(=O)N(c1ccc(C)cc1)C2=O` gave an inhibition of 1.13%.
Work on `Cc1[nH]nc(-c2ccc(OCc3cnn(-c4ccccc4)c3)cc2O)c1Oc1ccc(Cl)cc1` yielded an inhibition of -2.55%.
`O=C(Nc1ccc([N+](=O)[O-])cc1)C1(c2ccccc2)CCOCC1` showed an inhibition of -2.28%.
For `CC1CN(c2nc(-c3ccccc3)nnc2-c2ccccc2)CC(C)O1` (configuration not stated), the inhibition was -2.42%.
`CC(=O)C(C)n1cnc2scc(-c3ccc(C)cc3)c2c1=O` (configuration not stated) gave an inhibition of -5.08%.
`O=C(N/C(=C\c1ccc([N+](=O)[O-])cc1)C(=O)N1CCCCC1)c1ccco1` gave an inhibition of 2.37%.
With `CC(=O)Nc1ccc(SCC(=O)Nc2ccccc2Oc2ccccc2)cc1` the inhibition was 2.48%.
`NC(N)=N/N=C/c1ccc(OCc2ccc(Cl)cc2Cl)cc1` was tested, and the inhibition was -4.09%.
Compound `Cc1ccc(-c2nn(-c3ccccc3)cc2/C=C/C(=O)Nc2cccc(S(N)(=O)=O)c2)cc1` has an inhibition of -9.63%.
`CN(C(=O)CN1C(=O)S/C(=C\c2ccccc2F)C1=O)C1CCS(=O)(=O)C1` (configuration not stated) gave an inhibition of 3.56%.
With `CNC(=S)NNC(=O)c1cccn(Cc2ccccc2)c1=O` the inhibition was -2.2%.
With `COc1ccccc1C(=O)N/C(=C/c1ccc2c(c1)OCO2)C(=O)Nc1cccc(C(=O)O)c1` the inhibition was 4.24%.
Work on `CC(=O)n1c(C=Nc2ccccc2)c(O)c2ccccc21` yielded an inhibition of -8.69%.
With `Cc1ccc(C2CC(c3cccc(NS(C)(=O)=O)c3)=NN2S(C)(=O)=O)cc1` (configuration not stated) the inhibition was -2.1%.
